# From paper PMC7862700, “An all-to-all approach to the identification of sequence-specific readers for epigenetic DNA modifications on cytosine”
# Key:
# Assay in all cases: DAPPL (digital affinity profiling via proximity ligation, sequencing); 10 mM Tris-HCl pH 7.5, 50 mM NaCl, 1 mM DTT, 4% glycerol, room temperature, 30 min; GST-TFs on glutathione beads, 16-mer random dsDNA library, 0.1% formaldehyde crosslink after washing; high values mean tight binding
# Conditions in all cases: protein: recombinant; tags: N-terminal GST; dsDNA, one strand shown
# [1] = biological target: T1, FLI1 (Homo sapiens, UniProt Q01543 1-452)
# T1 sequence: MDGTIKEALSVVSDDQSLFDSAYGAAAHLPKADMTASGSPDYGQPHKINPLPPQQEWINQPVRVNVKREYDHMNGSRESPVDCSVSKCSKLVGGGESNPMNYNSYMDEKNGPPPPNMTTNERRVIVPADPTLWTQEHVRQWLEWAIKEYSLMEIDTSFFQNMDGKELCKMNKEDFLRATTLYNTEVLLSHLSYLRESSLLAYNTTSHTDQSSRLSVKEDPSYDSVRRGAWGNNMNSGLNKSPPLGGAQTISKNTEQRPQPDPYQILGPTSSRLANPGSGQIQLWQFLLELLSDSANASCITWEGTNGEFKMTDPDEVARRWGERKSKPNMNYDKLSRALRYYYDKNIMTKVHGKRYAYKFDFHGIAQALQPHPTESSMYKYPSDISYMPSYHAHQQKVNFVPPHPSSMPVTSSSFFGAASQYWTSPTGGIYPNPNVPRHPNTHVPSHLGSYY
# How it was run: (§1)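 Pools of DNA-barcoded human transcription factors, expressed in yeast as GST fusions on glutathione beads and combined with a tag-only sample, were incubated with 200 nmole of a 16-mer random double-stranded DNA library. Incubation took 30 min at room temperature in Tris/NaCl/DTT/glycerol buffer and was followed by washing, 0.1% formaldehyde crosslinking, proximity ligation (BsaI/T4 ligase, 1 h, 37 °C), PCR amplification and sequencing on an Illumina NextSeq500. Binding signal is the ratio of a hexamer's read frequency for a factor to its frequency for the tag-only sample.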
# [2] = biological target: T2, ELK1 (Homo sapiens, UniProt P19419 1-428)
# T2 sequence: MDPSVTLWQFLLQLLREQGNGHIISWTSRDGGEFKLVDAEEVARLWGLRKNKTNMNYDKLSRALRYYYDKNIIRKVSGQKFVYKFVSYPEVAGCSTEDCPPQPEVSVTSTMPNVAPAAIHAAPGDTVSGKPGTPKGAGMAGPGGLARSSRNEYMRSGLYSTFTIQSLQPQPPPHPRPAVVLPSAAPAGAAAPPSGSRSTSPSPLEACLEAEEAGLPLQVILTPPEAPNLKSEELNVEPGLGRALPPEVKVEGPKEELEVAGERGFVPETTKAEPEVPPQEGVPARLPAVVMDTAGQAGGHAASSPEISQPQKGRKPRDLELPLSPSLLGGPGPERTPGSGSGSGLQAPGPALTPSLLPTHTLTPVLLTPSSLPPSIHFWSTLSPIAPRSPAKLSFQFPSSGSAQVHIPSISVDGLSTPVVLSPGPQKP
# How it was run: as §1
# [3] = biological target: T3, GABPA (Homo sapiens, UniProt Q06546 1-454)
# T3 sequence: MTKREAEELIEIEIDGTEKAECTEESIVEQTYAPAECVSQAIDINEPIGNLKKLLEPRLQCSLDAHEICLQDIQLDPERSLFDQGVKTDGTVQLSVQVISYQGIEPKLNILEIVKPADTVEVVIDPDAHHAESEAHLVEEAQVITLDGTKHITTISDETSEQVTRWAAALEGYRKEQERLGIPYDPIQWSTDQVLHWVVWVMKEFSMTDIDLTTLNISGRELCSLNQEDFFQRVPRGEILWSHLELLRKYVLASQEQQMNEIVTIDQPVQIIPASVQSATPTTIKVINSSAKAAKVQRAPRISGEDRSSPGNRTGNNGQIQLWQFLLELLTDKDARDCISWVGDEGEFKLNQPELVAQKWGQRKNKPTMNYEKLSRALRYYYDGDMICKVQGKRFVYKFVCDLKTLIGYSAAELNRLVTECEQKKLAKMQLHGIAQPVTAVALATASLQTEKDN
# How it was run: as §1
# [4] = biological target: T4, ERG (Homo sapiens, UniProt P11308 1-479)
# T4 sequence: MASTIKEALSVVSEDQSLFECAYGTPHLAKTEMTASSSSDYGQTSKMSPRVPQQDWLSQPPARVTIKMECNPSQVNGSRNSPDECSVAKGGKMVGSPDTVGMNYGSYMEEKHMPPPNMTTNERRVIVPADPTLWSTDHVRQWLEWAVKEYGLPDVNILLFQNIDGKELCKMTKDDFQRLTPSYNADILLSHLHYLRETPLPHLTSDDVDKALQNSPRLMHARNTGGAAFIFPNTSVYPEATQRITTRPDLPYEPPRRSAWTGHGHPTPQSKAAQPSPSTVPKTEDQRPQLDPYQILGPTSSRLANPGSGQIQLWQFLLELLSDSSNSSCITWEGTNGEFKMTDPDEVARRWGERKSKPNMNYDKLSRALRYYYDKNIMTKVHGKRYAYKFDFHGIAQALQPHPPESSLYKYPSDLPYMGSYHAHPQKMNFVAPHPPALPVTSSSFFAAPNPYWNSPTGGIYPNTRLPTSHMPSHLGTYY
# How it was run: as §1
# [5] = biological target: ELF1 (Homo sapiens, UniProt P32519 1-619)
# Chain of ELF1 (P32519 whole entry): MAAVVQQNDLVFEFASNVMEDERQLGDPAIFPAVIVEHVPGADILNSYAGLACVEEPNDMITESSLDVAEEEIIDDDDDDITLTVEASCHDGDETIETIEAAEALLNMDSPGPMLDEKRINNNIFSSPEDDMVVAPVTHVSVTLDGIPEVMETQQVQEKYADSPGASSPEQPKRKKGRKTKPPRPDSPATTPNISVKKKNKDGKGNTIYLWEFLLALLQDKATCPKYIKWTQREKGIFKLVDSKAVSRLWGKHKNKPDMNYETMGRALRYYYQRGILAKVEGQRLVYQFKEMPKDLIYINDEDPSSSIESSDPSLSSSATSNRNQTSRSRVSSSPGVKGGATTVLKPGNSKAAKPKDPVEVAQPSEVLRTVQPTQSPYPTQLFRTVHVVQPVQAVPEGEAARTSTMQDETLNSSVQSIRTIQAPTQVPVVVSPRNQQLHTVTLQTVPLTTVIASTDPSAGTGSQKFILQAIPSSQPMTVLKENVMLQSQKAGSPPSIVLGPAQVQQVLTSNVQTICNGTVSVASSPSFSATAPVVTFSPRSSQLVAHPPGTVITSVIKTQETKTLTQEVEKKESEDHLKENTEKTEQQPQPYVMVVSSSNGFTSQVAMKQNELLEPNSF
# How it was run: as §1
# [6] = biological target: T5, EHF (Homo sapiens, UniProt Q9NZC4 1-300)
# T5 sequence: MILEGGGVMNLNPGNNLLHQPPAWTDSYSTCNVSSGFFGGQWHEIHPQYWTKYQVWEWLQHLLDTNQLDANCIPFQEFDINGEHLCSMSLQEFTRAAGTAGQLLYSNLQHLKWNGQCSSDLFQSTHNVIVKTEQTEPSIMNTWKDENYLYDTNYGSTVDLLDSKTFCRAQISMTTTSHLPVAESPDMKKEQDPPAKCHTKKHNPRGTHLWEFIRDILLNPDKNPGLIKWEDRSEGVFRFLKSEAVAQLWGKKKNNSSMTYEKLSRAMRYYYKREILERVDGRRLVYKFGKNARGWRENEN
# How it was run: as §1
# [7] = biological target: SPI1 (Homo sapiens, UniProt P17947 1-270)
# How it was run: as §1
# [8] = biological target: SPIB (Homo sapiens, UniProt Q01892 1-262)
# Chain of SPIB (Q01892 whole entry): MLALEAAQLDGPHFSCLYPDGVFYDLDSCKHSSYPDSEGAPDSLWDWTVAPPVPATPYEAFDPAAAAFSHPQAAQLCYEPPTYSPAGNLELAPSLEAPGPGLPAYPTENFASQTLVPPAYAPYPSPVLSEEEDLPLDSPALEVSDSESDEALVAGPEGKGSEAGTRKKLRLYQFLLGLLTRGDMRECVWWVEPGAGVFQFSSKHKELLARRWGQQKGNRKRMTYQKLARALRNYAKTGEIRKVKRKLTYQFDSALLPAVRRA
# How it was run: as §1
# [9] = biological target: T6, ELK3 (Homo sapiens, UniProt P41970 1-407)
# T6 sequence: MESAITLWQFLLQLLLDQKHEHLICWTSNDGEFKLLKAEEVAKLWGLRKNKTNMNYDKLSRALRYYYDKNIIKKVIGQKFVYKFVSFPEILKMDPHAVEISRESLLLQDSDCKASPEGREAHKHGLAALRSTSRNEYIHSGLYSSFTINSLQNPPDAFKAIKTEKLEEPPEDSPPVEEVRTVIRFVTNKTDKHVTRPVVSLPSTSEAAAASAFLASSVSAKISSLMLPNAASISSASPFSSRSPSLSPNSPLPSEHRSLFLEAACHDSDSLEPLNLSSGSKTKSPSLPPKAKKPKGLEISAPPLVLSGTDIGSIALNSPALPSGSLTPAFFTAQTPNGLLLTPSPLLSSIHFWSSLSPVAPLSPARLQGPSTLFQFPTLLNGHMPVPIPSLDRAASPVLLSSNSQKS
# How it was run: as §1
sequence,measurement,setting,value
CCGATT,binding signal,[1],"1.42 fold enrichment (6-mer frequency, TF over GST control)"
same,binding signal,[2],"1.35 fold enrichment (6-mer frequency, TF over GST control)"
same,binding signal,[3],"1.32 fold enrichment (6-mer frequency, TF over GST control)"
same,binding signal,[4],"1.34 fold enrichment (6-mer frequency, TF over GST control)"
same,binding signal,[5],"1.36 fold enrichment (6-mer frequency, TF over GST control)"
same,binding signal,[6],"1.4 fold enrichment (6-mer frequency, TF over GST control)"
same,binding signal,[7],"1.31 fold enrichment (6-mer frequency, TF over GST control)"
same,binding signal,[8],"1.4 fold enrichment (6-mer frequency, TF over GST control)"
same,binding signal,[9],"1.29 fold enrichment (6-mer frequency, TF over GST control)"
